The list is not random: actives were taken first. Their share in the collection is about 2.2%.
TGFb inhibitor: blocks TGF-b signaling. 1.2% of 410,000 active. Potency, µM (highest dose often 46.1 µM), most hits filed as inhibitors. HepG2 CAGA-GFP TGF-b/SMAD3 reporter, GFP fluorescence, 18 h; TGF-beta stimulated, 500 pg/mL final. AID 588855; also: nearly all actives have a fitted effect of over 65% in size
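TGF-beta reporter screen: HEPG2 CAGA-GFP, 1% FBS, 500 pg/mL TGF-beta final, 18 h; per-cell GFP summed per well; curves fitted and categorized by class.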
ATXN viability: cell viability loss in ATXN counter-screen. 0.49% of 400,000 active. Potency, µM (top dose mostly 56.7 µM), most hits filed as cytotoxic. S2 cells (HEK-293 line with an ATXN2-luciferase reporter) viability, CellTiter-Fluor protease fluorescence, 24 h. AID 651635; also: nearly all actives have a fitted effect of over 40% in size
mIDH1 inhibitor: blocks human mutant IDH1 R132H enzyme. Potency, µM (top dose mostly 76.6 µM), actives largely listed as inhibitors. IDH1-R132H enzyme, NADPH consumption, diaphorase/resazurin fluorescence. 0.093% of 390,000 active. O75874; also: nearly all actives have a fitted effect of over 65% in size
Target sequence (O75874 whole entry R132H, stated change not applied): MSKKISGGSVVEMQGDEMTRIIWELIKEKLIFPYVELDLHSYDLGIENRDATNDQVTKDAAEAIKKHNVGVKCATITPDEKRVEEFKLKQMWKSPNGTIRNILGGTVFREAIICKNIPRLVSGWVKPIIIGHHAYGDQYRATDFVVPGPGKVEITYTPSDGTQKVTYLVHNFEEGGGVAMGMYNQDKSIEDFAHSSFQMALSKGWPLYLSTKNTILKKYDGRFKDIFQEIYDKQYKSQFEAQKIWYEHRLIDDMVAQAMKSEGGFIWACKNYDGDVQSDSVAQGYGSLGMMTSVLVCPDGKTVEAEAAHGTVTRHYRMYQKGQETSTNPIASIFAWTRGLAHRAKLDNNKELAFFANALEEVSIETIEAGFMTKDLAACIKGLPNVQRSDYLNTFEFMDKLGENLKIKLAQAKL
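IDH1-R132H (0.5 ug/mL dispensed) in pH 7.5 Tris buffer was preincubated 30 min with compound, then given a substrate mix of 0.016 mM NADPH and 2 mM alpha-KG for 80 min at room temperature; remaining NADPH was read by diaphorase/resazurin fluorescence.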
ATXN2 expr inh: reduces ATXN2 reporter expression in HEK-293 cells | HEK-293 ATXN2-luciferase reporter, luminescence, 24 h | Potency, µM (titrated, usually from 57 µM), most hits filed as inhibitors | 0.72% of 360,000 active | AID 1745845; also: nearly all actives have a fitted effect of over 55% in size
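qHTS (up to 57 uM final) was run with 24 h compound exposure of reporter cells at 37 °C. Each well was multiplexed: SteadyGlo luminescence measured ATXN2-luciferase expression after a fluorogenic Gly-Phe-AFC viability readout (25 uM final).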
HepG2 viability: counter-screen for TGF-b inhibitors: cytotoxicity in HepG2 cells; HepG2 CAGA-GFP viability, ATP luminescence, 18 h; Potency, µM (series often up to 46.1 µM), hits mostly cytotoxic; 0.76% of 410,000 active
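CellTiter-Glo luminescence gave cytotoxicity after 18 hours at 37 degrees C. The cells were HepG2 CAGA-GFP in 1% FBS DMEM, stimulated with 500 pg/mL TGF-beta after compound addition. %Activity was normalised to no-cell wells (complete cell-killing) and DMSO (no toxicity), and curves were fitted and classified.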
LDHA block: inhibitors of human lactate dehydrogenase A | P00338 | purified LDHA, NADH/diaphorase-resazurin fluorescence; active compounds read low | activity change, % (values are at about 110 or 230 µM) | 0.15% of 480,000 active; in the data active = activity change below about -30%; inconclusive = mostly about -25% to -30%
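LDH5 2 nM; NADH 0.06 mM, pyruvate 0.2 mM; 200 mM Tris pH 7.4, EDTA, Tween-20; 5 min RT. Detection: diaphorase 0.133 mg/mL + resazurin 37 µM, fluorescence ex540/em590 at 0 and 20 min; normalized to enzyme-free and DMSO wells.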
Each line names hits and unclear results; the compound was inactive in the other large screens. Unless noted, calls follow the shape of the dose curve; as a rule, active = well fitted curve in the direction sought with a large enough effect; inconclusive = small, poorly fitted or top-dose-only effect, or another doubt; inactive = no such curve, though single readings can be large; an effect the other way counts as inactive or inconclusive.

CCN1/C(=C/c2ccc3ccccc3[n+]2CC)C=Cc2ccccc21	TGFb inhibitor 1.78µM, ATXN viability 10µM, ATXN2 expr inh 3.16µM, HepG2 viability 10µM, LDHA block inconclusive
O=C(Nc1cccc2ncccc12)c1cc(Br)ccc1Cl	none
COc1ccc(NC(=O)CCS(=O)(=O)c2nc(-c3cccs3)cc(C(F)(F)F)n2)cc1OC	TGFb inhibitor 16µM (no result: ATXN viability, ATXN2 expr inh)
COc1cccc2c1C(=O)c1c(O)c3c(c(O)c1C2=O)CC(O)(C(C)=O)CC3OC1CC(O)C(O)C(C)O1 (configuration not stated)	ATXN viability 19µM, ATXN2 expr inh inconclusive
O=C(NN=Cc1ccc2c(c1)CCC2)c1ccccc1[N+](=O)[O-]	ATXN viability inconclusive (no result: ATXN2 expr inh)
Cc1ccc(NS(=O)(=O)c2ccc(C3CCCCC3)cc2)cc1	TGFb inhibitor 12.6µM, ATXN viability inconclusive, HepG2 viability 10µM
O=C(CN1CCN(C(=O)c2ccco2)CC1)Nc1c2c(nc3c1CCC3)CCCC2	LDHA block -34.6
COc1ccc(Cc2nnc(SCC(=O)N3CCCC(C)C3)o2)cc1 (configuration not stated)	ATXN viability inconclusive
COc1ccccc1Cn1c(C2CC(=O)N(c3ccccc3OC)C2)nc2ccccc21 (configuration not stated)	TGFb inhibitor 12.6µM, ATXN viability inconclusive, LDHA block inconclusive
CCOC(=O)COc1ccccc1/C=C\[N+](=O)[O-]	TGFb inhibitor 5.6µM, ATXN2 expr inh inconclusive, HepG2 viability 8.9µM (no result: ATXN viability)
CCOc1ccc(C(=O)CCN2CCCCCC2)cc1	TGFb inhibitor inconclusive, HepG2 viability 11.2µM
CCN(CC)S(=O)(=O)c1cccc(NC(=O)COC(=O)c2cccs2)c1	none
CCc1ccc(CNCc2c(C(=O)O)n(Cc3ccc(C)cc3)c3cc(C)ccc23)cc1	TGFb inhibitor 15.8µM, HepG2 viability 17.8µM (no result: ATXN viability)
Cc1noc(C)c1NC(=O)N1CCN(Cc2ccccc2)CC1	none
C=Cc1ccc(Cn2c(C(=O)O)c(CNCc3ccccc3)c3ccc(C)cc32)cc1	TGFb inhibitor inconclusive, ATXN viability 15.8µM, HepG2 viability 20µM
O=C(/C(=C\c1ccccc1)c1nc2ccccc2[nH]1)c1ccc(Cl)cc1	TGFb inhibitor inconclusive, ATXN2 expr inh inconclusive (no result: ATXN viability)
CCCCNC(=O)c1onc(CSc2cccc(OC)c2)c1C(=O)NCCCC	TGFb inhibitor inconclusive
Cc1cccc(NC(=O)CN2C(=O)C(c3ccccc3)=NC23CCC(C)CC3)c1 (configuration not stated)	none (no result: TGFb inhibitor, ATXN viability, mIDH1 inhibitor, ATXN2 expr inh)
C[C@@H]1CN([C@H](C)CO)C(=O)CCCn2cc(nn2)CO[C@H]1CN(C)S(=O)(=O)c1ccc2c(c1)OCCCO2	LDHA block -30.2
COc1ccc(C(=O)Nc2ccccc2C(=O)N/N=C/c2ccncc2)cc1OC	HepG2 viability 13µM
CCOC(=O)c1ccc(N2C(=O)c3n[nH]c(-c4cccs4)c3C2c2ccc(C)cc2)cc1 (configuration not stated)	none
N#CCCn1cc(C(=O)Nc2ccccc2Br)c(-c2cc3ccccc3o2)n1	ATXN viability inconclusive
COc1cc(OC)cc(-c2ccc3ncc4ccc(=O)n(-c5ccc(N6CCNCC6)c(C(F)(F)F)c5)c4c3c2)c1	ATXN2 expr inh 19.3µM (no result: TGFb inhibitor, ATXN viability, mIDH1 inhibitor, HepG2 viability, LDHA block)
Cc1oc2cc(OC(=O)c3ccco3)ccc2c(=O)c1-c1ccc(Br)cc1	LDHA block -34 (no result: TGFb inhibitor, ATXN viability, mIDH1 inhibitor, ATXN2 expr inh, HepG2 viability)
CCOC(=O)c1c(-c2ccccc2)oc2ccc(NS(=O)(=O)c3ccc(OC)cc3)cc12	TGFb inhibitor 13µM (no result: ATXN viability, ATXN2 expr inh)
O[C@H]1C[C@H](c2ccc(Cl)cc2)N(CC2CCCCC2)C[C@@H]1n1cc(C2CC2)nn1	TGFb inhibitor inconclusive, ATXN viability 35µM, ATXN2 expr inh inconclusive, HepG2 viability 16µM
Cc1ccc(C)c(OCC(O)CN2CCC(CN3C(=O)c4cccc5cccc(c45)C3=O)CC2)c1 (configuration not stated)	TGFb inhibitor inconclusive, ATXN2 expr inh 28µM (no result: ATXN viability)
COc1ccc(N=C2S/C(=C\c3ccc(Cl)c([N+](=O)[O-])c3)C(=O)N2CCN(C)C)cc1	TGFb inhibitor inconclusive, ATXN viability 10µM (no result: ATXN2 expr inh)
O=C(COc1ccc(F)cc1)Nc1nnc(S(=O)(=O)N2CCc3ccccc32)s1	TGFb inhibitor 13µM
Cc1ccc(S(=O)(=O)Nc2ccc(O)c3ncccc23)cc1	TGFb inhibitor inconclusive, ATXN viability inconclusive
CCCOC(=O)c1ccc(NC(=O)C2CC(=O)N(c3ccc(C)cc3)C2)cc1 (configuration not stated)	none
COCCS(=O)(=O)c1ccc(C(=O)O)cc1	none (no result: TGFb inhibitor, ATXN viability, mIDH1 inhibitor, ATXN2 expr inh, HepG2 viability)
CCOc1nc(NCc2ccco2)nc(Nc2ccccc2F)n1	none
Cc1cccc(N(Cc2ccccc2)C(=O)CCl)c1	TGFb inhibitor inconclusive, ATXN viability 0.53µM, ATXN2 expr inh 0.75µM
CCOC(=O)c1cnc2cc(Cl)c(OC)cc2c1Nc1ccc(Br)cc1C	none
Clc1ccc(Cl)c(OCCCCNCc2ccccc2)c1	TGFb inhibitor inconclusive, HepG2 viability 15.8µM
CNC[C@@H]1OCc2ccccc2-c2c(n(C)c3ccccc23)C(=O)N([C@H](C)CO)C[C@H]1C	TGFb inhibitor inconclusive, ATXN viability 31.6µM, ATXN2 expr inh inconclusive
Cc1ccc(S(=O)(=O)C2(C(=O)Nc3ccc(C)c(Cl)c3)CC2)cc1	none
CCN1C(C(=O)c2ccccc2)=C(OC(=O)C(C)C)c2ccccc2S1(=O)=O	TGFb inhibitor 11µM
O=C(Nc1ccc(-c2nc3ccccc3[nH]2)cc1)c1ccc2c(c1)OCO2	TGFb inhibitor 7.94µM, ATXN viability inconclusive, HepG2 viability 8.91µM
COc1ccc(S(=O)(=O)NNS(=O)(=O)c2ccc(OC)c(OC)c2)cc1OC	TGFb inhibitor inconclusive, LDHA block -81.3 (no result: mIDH1 inhibitor)
CCCN1C(C(=O)c2ccccc2)=C(OC(=O)c2ccc(F)cc2)c2ccccc2S1(=O)=O	TGFb inhibitor 18µM (no result: ATXN viability, ATXN2 expr inh)
c1cc(-c2cc3nc(NCC4CC4)ccn3n2)ccc1OCCN1CCOCC1	ATXN viability inconclusive (no result: mIDH1 inhibitor)
CNC[C@H](Cc1ccccc1)NC[C@@H](Cc1cccc2ccccc12)NCCc1ccc(C)cc1	TGFb inhibitor inconclusive, ATXN viability inconclusive, ATXN2 expr inh inconclusive, HepG2 viability 17.8µM
COc1ccc(OCC(O)CN2CCC(CN3C(=O)c4cccc5cccc(c45)C3=O)CC2)cc1 (configuration not stated)	TGFb inhibitor inconclusive, ATXN viability inconclusive, ATXN2 expr inh inconclusive
COc1ccc(NC(=O)c2cc(S(=O)(=O)N3CCCC3)c[nH]2)cc1	TGFb inhibitor inconclusive, HepG2 viability 2.51µM
CN(C)CCCN(C(=O)c1cc2ccccc2oc1=O)c1nc2c(F)cccc2s1	none

Bioassay records: PubChem BioAssay, National Center for Advancing Translational Sciences (NCATS)
